# Assay outcomes as filed in PubChem BioAssay.
# The list is not random: actives were taken first. Their share in the collection is about 2.5%.
# MEKK3 PB1 HTS: modulators (inhibitors or enhancers) of MEK5 binding to human MEKK3 PB1 domain. Q99759. bead-based flow cytometry, Alexa488-MEK5 binding to MEKK3; actives lie on both sides; 0 = blocked by unlabeled MEK5, 100 = vehicle. binding response (% of control), % at 10 µM. 290,000 compounds, 1.4% hits. AID 1529;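 active = binding response more than 3 SD above or below the average of its plate-row segment, actives on both sides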;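 note: Alexa488 bead fluorescence after subtracting the streptavidin-only scavenger bead signal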
# MEKK2wt PB1 HTS: raises or lowers MEK5 binding to wildtype human MEKK2 PB1 domain; bead flow cytometry, Alexa488-MEK5 binding to MEKK2 WT; actives lie on both sides; Q9Y2U5; 290,000 compounds, 1.1% hits; binding response (% of control), % at 10 µM; in the data active = binding response below about 67% or above about 130%
# MEKK2 mut-MEK5: signal of MEK5 binding to mutant human MEKK2 PB1 domain; bead flow cytometry, Alexa488-MEK5 binding to MEKK2 mutant; percent response, % at 10 µM; 290,000 compounds, 0.35% hits; AID 1530; in the data active = percent response above about 24%, passing the limit was not always enough
# UBC13 inh: blocks human UBC13 polyubiquitin chain formation; 330,000 compounds, 0.47% hits; P61088; TR-FRET; AID 485273; inhibition, % at 20 µM; in the data active = inhibition above about 45%, passing the limit was not always enough
# Target sequence (P61088 whole entry, looked up): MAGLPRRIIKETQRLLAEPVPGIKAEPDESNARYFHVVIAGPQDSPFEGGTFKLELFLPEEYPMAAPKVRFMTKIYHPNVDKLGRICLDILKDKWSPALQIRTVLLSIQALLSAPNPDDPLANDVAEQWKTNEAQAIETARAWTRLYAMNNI
# Rce1 inhib: inhibitors of yeast Ras-converting enzyme. Q03530. yeast membranes, quenched prenylated peptide cleavage fluorescence. calls only. 290,000 compounds, 0.27% hits;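 active = fall in fluorescence gain of 50% or more versus controls, with final raw signal at or below 3038400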;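 note: plate controls were neutral control wells for no effect and wells lacking membranes for full effect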
# Target sequence (Q03530 whole entry, looked up): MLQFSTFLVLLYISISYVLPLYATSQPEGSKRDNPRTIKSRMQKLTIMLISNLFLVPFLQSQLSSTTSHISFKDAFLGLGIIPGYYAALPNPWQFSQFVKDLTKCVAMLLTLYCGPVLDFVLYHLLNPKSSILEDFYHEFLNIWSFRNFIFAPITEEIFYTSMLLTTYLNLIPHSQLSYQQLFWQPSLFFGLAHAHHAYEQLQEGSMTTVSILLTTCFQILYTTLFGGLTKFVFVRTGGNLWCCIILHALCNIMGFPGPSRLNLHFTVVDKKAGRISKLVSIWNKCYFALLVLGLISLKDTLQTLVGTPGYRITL
# * = called active by the depositor; i = inactive; ? = inconclusive; / = no result given; + = active, no number; [ ] = another dose, or the depositor's remark.
SMILES,MEKK3 PB1 HTS,MEKK2wt PB1 HTS,MEKK2 mut-MEK5,UBC13 inh,Rce1 inhib
O=S(=O)(c1ccc(Cl)cc1)n1ccc(-c2cccc(OCc3c(F)cccc3Cl)c2)n1,108,96,2,-3,i
COc1ccccc1NC(=O)c1c(Nc2ccccc2C)sc(C(=O)Nc2cccc(Cl)c2)c1N,78,-3.0*,-8,-29,i
Oc1cccc(C(O)CNCc2ccc(OCc3ccc(Cl)cc3Cl)cc2)c1 (configuration not stated),107,155*,8,33,i
O=C(NCc1ccccn1)C12CC3CC(CC(C3)C1)C2,110,102,-5,7,i
Cc1ccc(N)cc1NC(=O)CN1CCOCC1,105,104,4,1,i
Cc1cccc(NS(=O)(=O)c2ccc(C)c(C(=O)OCC(=O)Nc3cc(C)on3)c2)c1,103,91,0,6,+
COc1ccc(C(=O)COC(=O)[C@@H](NS(=O)(=O)c2ccccc2)C(C)C)cc1,/,/,/,8,/
CC(C)CC1c2[nH]c3ccccc3c2CCN1CCCn1cccn1 (configuration not stated),106,111,12,5,i
CCC(C)c1ccc(NC(=O)CN(C)CC(=O)Nc2cccc(OC)c2)cc1 (configuration not stated),101,-6.0*,-6,14,i
O=C(CSc1nnc(CNC(=O)c2cccs2)o1)Nc1ccccc1F,104,101,0,-4,i
O=C(Nc1cccc(-c2cccc(Cl)c2)c1)C1CCN(Cc2ccon2)CC1,109,123,17,16,i
CS(=O)(=O)c1nc(S(=O)(=O)c2ccc(Cl)cc2)c(NCCCn2ccnc2)s1,102,103,-1,-5,i
O=C(O)c1cc(C(=O)O)cc(-c2ccc(/C=c3/sc4nc5ccccc5n4c3=O)o2)c1,71*[inhibitor],61*[inhibitor],-37,/,/
COc1ccccc1CNC(=O)CSc1ncc(C(=O)Nc2ccccc2)c(=O)n1C,/,/,/,65*,i
Cc1cc(=O)n2ccccc2c1C#N,102,101,7,-9,+
CCn1cc(S(=O)(=O)c2ccc(OC)cc2)c(=O)c2cc(F)c(N3CCN(C)CC3)cc21,101,102,1,5,+
COc1ccc(Cl)cc1C(=O)Nc1ccc2c(c1)OCO2,103,101,3,0,+
CC1CCCCN1CCn1c(=S)[nH]c2cc3c(cc2c1=O)OCO3 (configuration not stated),69,75,-13,3,i
CC1CCCN(C(=O)C2CCN(CC(C)c3ccccc3)CC2)C1 (configuration not stated),107,101,2,-13,i
O=C(C[n+]1cc2ccccc2c2ccccc21)c1ccccc1,103,106,1,-2,+
COc1ccccc1S(=O)(=O)Cc1ccc(C(=O)NCCCN2CCN(c3ccc(F)cc3)CC2)o1,104,140*,10,-2,i
C#CCOCCOCCOCCNc1nc(N2CCN(C(=O)C([C@@H](C)O)n3cc([C@@H](N)CCCCN)nn3)CC2)nc(N2CCN(C(=O)[C@H](CC(N)=O)n3cc([C@@H](N)C(C)C)nn3)CC2)n1 (some centres not stated),/,/,/,17,/
CCc1cccc(C)c1NC(=O)C1CCN(c2nn3c(=O)cc(C)nc3s2)CC1,100,101,-1,-3,i
CC(C)C(=O)Nc1cc2c3c(c1)CCC(=O)N3CCC2,102,100,1,0,i
O=C(NC(=O)N1CCCCCC1)c1ccc(Cl)cc1,108,109,7,4,i
SMILES,MEKK3 PB1 HTS,MEKK2wt PB1 HTS,MEKK2 mut-MEK5,UBC13 inh,Rce1 inhib
CN1CCN(c2ccccc2NC(=O)c2ccc(-c3ccccc3[N+](=O)[O-])o2)CC1,106,135*,20,-15,i
COc1ccc(-c2ccc(-c3nnc(-c4cc(OC)ccc4OC)o3)cc2)cc1,/,/,/,23,+
O=C(Nc1ccc(Nc2ccncc2)cc1)c1ccc(Nc2ccnc3ccc([N+](=O)[O-])cc23)cc1[N+](=O)[O-],13*[inhibitor],28*[inhibitor],-49,/,i
C=CCNC(=S)N/N=C/c1cccc([N+](=O)[O-])c1,98,99,-1,3,i
O=C(/C=C/c1ccc(F)cc1)Nc1nc2ccccc2[nH]1,208*,112,1,-2,i
CCCc1cc(=O)oc2cc(OCC(=O)NCCc3c[nH]c4ccc(OC)cc34)ccc12,100,101,1,-3,i
Nc1c(C(=O)NCc2ccccc2)sc2nc(N3CCOCC3)c3c(c12)CCCC3,100,95,-10,?,+
O=C(Nc1ccccc1C(=O)Nc1ccc(Cl)cc1)c1cccnc1,97,104,2,5,i
COc1ccc(-c2csc3ncn(CC(=O)N4CCOCC4)c(=O)c23)cc1,97,88,-13,-2,i
CCn1c(C)c(C)c2cc(C(=O)NCCCN3CCCC3)ccc21,104,144*,14,4,i
CC(C)OCCCN1C(=O)c2[nH]nc(-c3ccccc3O)c2C1c1cccc(Cl)c1 (configuration not stated),138*,110,3,2,i
COC(=O)c1ccc2c(c1)C(C)(C)C(/C=C/c1ccc(O)cc1)=[N+]2C,72,51*[inhibitor],-8,-165,i
COc1ccc(OC)c(/C=N/N2CCN(c3ccc(Cl)cc3)CC2)c1,97,102,6,-3,i
Cc1cc[n+](-c2[nH]c(=O)sc2/C=N/NC([S-])=Nc2ccccc2)cc1,86,97,-1,-30,i
O=[N+]([O-])c1ccc(CSc2nc3ccccc3o2)cc1,94,91,-5,?,i
CC1CCN(C(=O)COC(=O)CCCN2C(=O)c3cccc4cccc(c34)C2=O)CC1,104,107,1,13,i
Oc1ccc(-c2nc3ccccn3c2NCc2ccc3c(c2)OCO3)cc1,93,95,-5,7,+
O=c1c2[nH]c3ccc(F)cc3c2nc2n1CCCS2,99,97,-5,-2,i
CCCCCCNC(=O)N[C@H](C(=O)NCCC[C@H]1CN2C(=NC[C@H]2C)N1CCC(c1ccccc1)c1ccccc1)C(C)O (some centres not stated),108,134,7,49*,/
CCN(CC)CCNC(=O)C1CCN(S(=O)(=O)c2c(C)noc2/C=C/c2ccccc2F)CC1,107,136*,11,10,i
Cc1c(CCOC(=O)c2ccccc2)sc[n+]1CC(=O)c1ccc(Br)cc1,103,137,6,14,i
CCC(C)n1c(=S)[nH]c2ccccc2c1=O (configuration not stated),96,91,-12,-2,i
CCOC(=O)C1C(=O)C=C(/C=C/c2ccc(N(C)C)cc2)CC1c1ccccc1 (configuration not stated),129,42*,51*,-66,i
CC(CCc1ccccc1)NCC(O)c1ccc(O)c(C(N)=O)c1 (configuration not stated),83,99,6,23,+
